Drawing on PubChem BioAssay (Tox21), this text covers Potency and outcome for eight compounds.

Values joined by “and” are separate entries in the source; they are usually repeats but may differ in a detail not shown here. Equal entries are not always repeated. Results filed as inconclusive are left out. Active and inactive are the calls of the source. Unless noted, calls come from the whole dose curve; as a rule, active = well fitted curve in the direction sought with a large enough effect in the repeat runs; inconclusive = weak or mixed curves; inactive = no such curve, though single readings can be large; an effect the other way counts as inactive or inconclusive.

The nature of experiment [1]: qHTS assay to identify aromatase inhibitors - cell viability counter screen (AID 743084).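 Note: cells stimulated with testosterone during compound exposure; nearly all actives have a fitted effect of over 55% in size.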
Experiment [2] addresses Aryl hydrocarbon receptor (Homo sapiens) (UniProt P35869). As to the kind of experiment: qHTS assay to identify small molecule that activate the aryl hydrocarbon receptor (AhR) signaling pathway (AID 743085).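 For activation: HG2L7.5c1 human HepG2 liver cells with stably integrated DRE-driven firefly reporter; series mostly up to about 70 µM.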 Note: nearly all actives have a fitted effect of over 15% in size. Note: potency is the fitted concentration of half-maximal effect. In outline:
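HepG2 cells (HG2L7.5c1) stably carrying a firefly luciferase reporter driven by 20 dioxin responsive elements were exposed to compound for 24 h at 37C after a 5 h settling period; luminescence rise (ONE-Glo) indicated activation.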

The nature of experiment [3]: qHTS assay to identify small molecule that activate the aryl hydrocarbon receptor (AhR) signaling pathway - cell viability counter screen (AID 743086).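 Note: HepG2 liver cells carrying the AhR DRE luciferase reporter; series mostly up to about 70 µM; nearly all actives have a fitted effect of over 45% in size.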 In outline: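 HepG2-AhR-luc (HG2L7.5c1) cells, 4000/well, were preincubated 5 h at 37C, exposed to compound in qHTS format for 24 hr at 37C, then given CellTiter-Fluor for 30 min; viability was read as fluorescence in the reporter wells.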

Experiment [4] deals with Peroxisome proliferator-activated receptor gamma (Homo sapiens) (UniProt P37231). The experiment is described as follows: qHTS assay to identify small molecule agonists of the peroxisome proliferator-activated receptor gamma (PPARg) signaling pathway (AID 743094; active = well fitted activation curve with a large enough effect in the signal ratio in the repeat runs, not every such curve was filed as active; the % refers to the signal ratio). In outline: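 Cells from the PPARg UAS-bla HEK293H line are plated and incubated 5 h at 37C. Compounds in DMSO are pinned in and left 17 h at 37C. LiveBLAzer B/G substrate is then added for 1 h at room temperature before fluorescence is measured.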

Experiment [5] has the same target. The experiment is described as follows: qHTS assay to identify small molecule antagonists of the peroxisome proliferator-activated receptor gamma (PPARg) signaling pathway (AID 743191; calls by dose curve; note: series mostly up to about 63 µM; nearly all actives have a fitted effect of over 30% in size). The gist of the method: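 GeneBLAzer PPARg UAS-bla HEK293H cells carrying a UAS-driven beta-lactamase reporter were plated at 3000 cells/well, preincubated 5 h at 37C, then given compound for 17 h at 37C; LiveBLAzer B/G FRET substrate was read after 1 h at room temperature.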

A short description of experiment [6]: qHTS assay to identify small molecule antagonists of the peroxisome proliferator-activated receptor gamma (PPARg) signaling pathway - cell viability counter screen (AID 743194). Note: nearly all actives have a fitted effect of over 55% in size. In outline: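 PPARg-UAS-bla HEK293H cells were plated, rested 5 h at 37 C, then treated with compounds plus rosiglitazone (50 nM final) for 17 h at 37 C; viability was then read by CellTiter-Glo luminescence after 30 min at room temperature.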

The nature of experiment [7]: qHTS assay for small molecule agonists of the antioxidant response element (ARE) signaling pathway (AID 743202; active = well fitted activation curve with a large enough effect in the signal ratio in the repeat runs, not every such curve was filed as active; the % refers to the signal ratio; note: potency is the fitted concentration of half-maximal effect). In outline:
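Steps: seed ARE-bla HepG2 cells (2,000/well); incubate 5 h at 37 C; add compounds by pin tool; incubate 16 h at 37 C; add FRET substrate; read fluorescence after 2 h at RT.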

The nature of experiment [8]: qHTS assay for small molecule agonists of the antioxidant response element (ARE) signaling pathway - cell viability counter screen (AID 743203; calls by dose curve; note: nearly all actives have a fitted effect of over 55% in size). The gist of the method:
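Cytotoxicity was tested in parallel with the ARE reporter screen. ARE-bla HepG2 cells were exposed to compounds for 16 hrs, and viability was taken from CellTiter-Glo luminescence.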

Experiment [9] in a line: qHTS assay for small molecule activators of the heat shock response signaling pathway - cell viability counter screen (AID 743209). Note: nearly all actives have a fitted effect of over 50% in size. In outline:
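Cytotoxicity counter screen run in parallel with the HSE beta-lactamase reporter, using the same wells. HeLa HSE-bla cells received compound for 5 h at 37 C; ATP-based CellTiter-Glo luminescence was measured after 30 min at room temperature.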

Experiment [10] in a line: qHTS assay for small molecule activators of the heat shock response signaling pathway (AID 743210; active = well fitted activation curve with a large enough effect in the signal ratio in the repeat runs, with a control signal flat, not every such curve was filed as active; the % refers to the signal ratio;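 note: HeLa cells with beta-lactamase reporter driven by heat shock elements; series mostly up to about 63 µM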). In outline: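 Activation of heat shock element-controlled beta-lactamase expression is measured in HeLa cells by LiveBLAzer FRET fluorescence, with compound exposure lasting 5 h at 37 C and substrate loading 2.5 h at room temperature.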
Experiment [11] can be described thus: qHTS assay to identify small molecule agonists of the peroxisome proliferator-activated receptor delta (PPARd) signaling pathway - cell viability counter screen (AID 743211). Note: nearly all actives have a fitted effect of over 55% in size. The gist of the method: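 PPARd-bla HEK293H cells (UAS-beta-lactamase reporter) were treated with compounds for 17 h at 37 C. Viability was then read in the same wells by CellTiter-Glo luminescence after 30 min at room temperature.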

Experiment [12] is described as follows: qHTS assay to identify small molecule antagonists of the peroxisome proliferator-activated receptor delta (PPARd) signaling pathway - cell viability counter screen (AID 743213). Note: nearly all actives have a fitted effect of over 50% in size. In outline:
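PPARd-bla HEK293H cells (3000/well) got compound plus 300 nM L165041 agonist for 17 h at 37 C. Viability in the same wells came from CellTiter-Glo luminescence after 30 min at room temperature.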

The target in experiment [13] is Bile acid receptor (Homo sapiens) (UniProt Q96RI1). As to the kind of experiment: qHTS assay to identify small molecule antagonists of the farnesoid-X-receptor (FXR) signaling pathway (AID 743217; active = well fitted inhibition curve with a large enough effect in the signal ratio in the repeat runs, not every such curve was filed as active; the % refers to the signal ratio). In outline:
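Cells carrying a UAS-driven beta-lactamase reporter (GeneBLAzer FXR-UAS-bla HEK 293T) were plated and rested 5 h at 37 °C. Compounds in DMSO were added alongside chenodeoxycholic acid agonist at 50 uM final and left 16 h at 37 °C before FRET substrate readout.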

A short description of experiment [14]: qHTS assay to identify small molecule agonists of the farnesoid-X-receptor (FXR) signaling pathway - cell viability counter screen (AID 743218). Note: nearly all actives have a fitted effect of over 45% in size. The gist of the method:
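Cells were seeded, left 5 h at 37 C and 5% CO2, then dosed with compound in DMSO for 16 h. After the beta-lactamase FRET read, CellTiter-Glo was added and luminescence measured 30 min later.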

Experiment [15] concerns the target Bile acid receptor (Homo sapiens) (UniProt Q96RI1). The experiment is described as follows: qHTS assay to identify small molecule agonists of the farnesoid-X-receptor (FXR) signaling pathway (AID 743220; active = well fitted activation curve with a large enough effect in the signal ratio in the repeat runs, not every such curve was filed as active; the % refers to the signal ratio). The gist of the method:
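FXR-UAS-bla HEK 293T cells carrying a UAS-driven beta-lactamase reporter were plated for 5 h at 37C/5% CO2, then exposed to DMSO-dissolved Tox21 10K compounds for 16 h at 37C. A LiveBLAzer B/G FRET substrate was loaded for 2 h at room temperature before fluorescence reading.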

The nature of experiment [16]: qHTS assay to identify small molecule antagonists of the farnesoid-X-receptor (FXR) signaling pathway - cell viability counter screen (AID 743221; active = well fitted cell-killing curve with a large enough effect in the repeat runs, not every such curve was filed as active; note: nearly all actives have a fitted effect of over 50% in size). The gist of the method: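 FXR-UAS-bla HEK 293T cells were treated with test compounds plus chenodeoxycholic acid (50 uM final) for 16 h at 37 C. Cell viability in the same wells was then read as CellTiter-Glo luminescence after 30 min at room temperature.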

Experiment [17] concerns the target Vitamin D3 receptor (Homo sapiens) (UniProt P11473). As to the kind of experiment: qHTS assay to identify small molecule agonists of the vitamin D receptor (VDR) signaling pathway (AID 743222; calls by dose curve). The gist of the method:
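Cells carrying a VDR-driven beta-lactamase reporter are seeded at 2,000 per well and rested 4 h. Compounds in DMSO are added for 16 h at 37C, and FRET substrate fluorescence is measured after 2 h at room temperature.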

Experiment [18] shares this target. The experiment is described as follows: qHTS assay to identify small molecule antagonists of the vitamin D receptor (VDR) signaling pathway (AID 743223; active = well fitted inhibition curve with a large enough effect in the signal ratio in the repeat runs, not every such curve was filed as active; the % refers to the signal ratio). The gist of the method: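 VDR-bla cells were plated, incubated 4 h at 37C, then given compound and 1alpha,25-dihydroxyvitamin D3 (3 nM final). After 16 h at 37C, LiveBLAzer B/G FRET substrate was added for 2 h at room temperature and fluorescence read.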

For experiment [19], the target named is Peroxisome proliferator-activated receptor delta (Homo sapiens) (UniProt Q03181). As to the kind of experiment: qHTS assay to identify small molecule agonists of the peroxisome proliferator-activated receptor delta (PPARd) signaling pathway (AID 743212; calls by dose curve). In outline: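 Cells expressing a UAS-driven beta-lactamase reporter (PPARd-bla HEK293H) were given test compounds after a 5 h settle and kept at 37 C. Reporter activity was then measured as FRET fluorescence using LiveBLAzer B/G substrate.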

The target is the same in experiment [20]. The experiment is described as follows: qHTS assay to identify small molecule antagonists of the peroxisome proliferator-activated receptor delta (PPARd) signaling pathway (AID 743215; active = well fitted inhibition curve with a large enough effect in the signal ratio in the repeat runs, not every such curve was filed as active; the % refers to the signal ratio;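 note: cells stimulated with agonist L165041 at 300 nM final during compound exposure; series mostly up to about 62 µM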). In outline:
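Cells: HEK293H with a UAS-driven beta-lactamase reporter responsive to PPARd. Compounds were co-added with L165041 (300 nM, final) and incubated 17 h at 37 C before a 2 h room-temperature FRET substrate step and fluorescence reading.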

Aryl hydrocarbon receptor (Homo sapiens), sequence (P35869 whole entry, looked up): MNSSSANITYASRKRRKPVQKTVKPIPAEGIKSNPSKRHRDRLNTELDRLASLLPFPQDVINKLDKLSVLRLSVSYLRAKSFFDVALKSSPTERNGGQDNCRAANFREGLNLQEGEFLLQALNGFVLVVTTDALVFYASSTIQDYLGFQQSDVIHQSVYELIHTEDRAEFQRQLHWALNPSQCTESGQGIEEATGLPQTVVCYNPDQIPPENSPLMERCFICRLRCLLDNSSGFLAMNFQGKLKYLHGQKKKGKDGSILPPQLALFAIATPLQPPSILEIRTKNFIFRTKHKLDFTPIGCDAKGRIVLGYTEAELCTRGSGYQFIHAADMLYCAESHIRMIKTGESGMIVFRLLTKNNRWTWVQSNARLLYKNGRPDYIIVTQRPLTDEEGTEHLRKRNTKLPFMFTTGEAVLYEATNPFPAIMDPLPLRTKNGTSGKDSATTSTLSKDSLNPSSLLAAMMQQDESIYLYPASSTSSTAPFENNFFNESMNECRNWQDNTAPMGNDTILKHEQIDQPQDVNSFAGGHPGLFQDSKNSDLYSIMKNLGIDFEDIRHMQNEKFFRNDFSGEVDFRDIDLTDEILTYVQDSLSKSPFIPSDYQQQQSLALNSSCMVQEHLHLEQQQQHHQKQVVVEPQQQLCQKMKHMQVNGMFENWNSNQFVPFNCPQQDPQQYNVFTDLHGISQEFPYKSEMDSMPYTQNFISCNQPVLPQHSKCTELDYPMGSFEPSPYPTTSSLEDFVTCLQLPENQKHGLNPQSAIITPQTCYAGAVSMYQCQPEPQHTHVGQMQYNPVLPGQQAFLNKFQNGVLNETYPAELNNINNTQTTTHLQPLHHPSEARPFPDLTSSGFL
Vitamin D3 receptor (Homo sapiens), sequence (P11473 whole entry, looked up): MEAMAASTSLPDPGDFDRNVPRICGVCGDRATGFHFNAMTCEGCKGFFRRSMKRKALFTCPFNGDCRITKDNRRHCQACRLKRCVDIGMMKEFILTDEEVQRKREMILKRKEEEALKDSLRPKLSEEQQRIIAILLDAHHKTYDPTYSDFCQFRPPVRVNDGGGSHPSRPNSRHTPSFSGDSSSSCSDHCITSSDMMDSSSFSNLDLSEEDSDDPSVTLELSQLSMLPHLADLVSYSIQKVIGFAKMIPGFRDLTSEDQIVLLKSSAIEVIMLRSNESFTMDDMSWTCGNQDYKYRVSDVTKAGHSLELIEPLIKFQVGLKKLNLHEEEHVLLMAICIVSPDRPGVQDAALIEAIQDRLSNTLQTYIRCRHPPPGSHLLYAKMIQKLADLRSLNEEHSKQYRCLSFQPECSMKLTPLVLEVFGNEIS
Bile acid receptor (Homo sapiens), sequence (Q96RI1 whole entry, looked up): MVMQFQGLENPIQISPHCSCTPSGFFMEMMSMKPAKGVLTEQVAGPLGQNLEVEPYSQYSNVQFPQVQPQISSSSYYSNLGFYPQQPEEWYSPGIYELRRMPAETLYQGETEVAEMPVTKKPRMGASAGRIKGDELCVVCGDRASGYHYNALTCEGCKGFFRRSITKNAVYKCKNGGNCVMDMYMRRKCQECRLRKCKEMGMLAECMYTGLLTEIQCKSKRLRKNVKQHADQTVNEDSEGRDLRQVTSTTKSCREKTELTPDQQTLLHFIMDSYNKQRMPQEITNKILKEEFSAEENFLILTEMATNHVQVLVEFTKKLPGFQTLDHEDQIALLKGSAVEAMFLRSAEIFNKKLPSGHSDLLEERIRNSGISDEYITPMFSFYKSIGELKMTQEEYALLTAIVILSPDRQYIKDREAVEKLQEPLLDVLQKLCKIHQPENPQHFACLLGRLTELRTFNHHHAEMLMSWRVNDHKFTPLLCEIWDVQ
Peroxisome proliferator-activated receptor delta (Homo sapiens), sequence (Q03181 whole entry, looked up): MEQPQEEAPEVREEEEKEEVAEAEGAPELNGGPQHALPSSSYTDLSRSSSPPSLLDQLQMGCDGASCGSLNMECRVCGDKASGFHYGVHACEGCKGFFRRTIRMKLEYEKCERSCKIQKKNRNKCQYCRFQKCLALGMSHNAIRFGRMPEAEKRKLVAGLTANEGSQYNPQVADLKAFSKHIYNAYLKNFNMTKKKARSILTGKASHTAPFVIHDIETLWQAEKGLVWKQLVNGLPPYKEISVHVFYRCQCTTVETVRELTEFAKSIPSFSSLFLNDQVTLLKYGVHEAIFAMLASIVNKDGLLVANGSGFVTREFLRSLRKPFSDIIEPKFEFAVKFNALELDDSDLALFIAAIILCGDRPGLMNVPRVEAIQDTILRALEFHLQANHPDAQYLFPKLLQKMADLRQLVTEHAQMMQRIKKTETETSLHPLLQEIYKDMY
Peroxisome proliferator-activated receptor gamma (Homo sapiens), sequence (P37231 whole entry, looked up): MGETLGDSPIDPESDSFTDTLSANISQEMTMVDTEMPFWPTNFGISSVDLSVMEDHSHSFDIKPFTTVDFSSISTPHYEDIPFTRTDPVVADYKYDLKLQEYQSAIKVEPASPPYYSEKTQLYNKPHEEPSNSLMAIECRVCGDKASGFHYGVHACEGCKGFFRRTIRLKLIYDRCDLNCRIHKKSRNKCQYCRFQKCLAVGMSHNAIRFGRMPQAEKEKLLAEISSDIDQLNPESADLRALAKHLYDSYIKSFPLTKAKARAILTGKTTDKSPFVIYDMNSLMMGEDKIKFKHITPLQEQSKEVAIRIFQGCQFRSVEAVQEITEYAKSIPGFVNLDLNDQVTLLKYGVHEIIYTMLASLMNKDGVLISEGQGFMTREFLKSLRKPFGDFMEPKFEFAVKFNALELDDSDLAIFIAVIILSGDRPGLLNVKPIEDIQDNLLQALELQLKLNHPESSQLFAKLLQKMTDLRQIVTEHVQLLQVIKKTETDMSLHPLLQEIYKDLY

Turning to `CCCOCCO`, the Potency entry in [1], in experiment [2], in [3], in experiment [5], in experiment [6] and in experiment [7] was “inactive” each time. The Potency entry in experiment [8], in [9], in [11], in experiment [12], in experiment [13] and in experiment [14] was “inactive” in each case. Moreover, in [16], the Potency result was “inactive”. The compound was classed as inactive in [4], in [10], in [15], in experiment [17] and in experiment [18].
On to `IC(I)I`, for which the Potency result in experiment [1], in experiment [2], in experiment [3], in [5], in [7] and in experiment [8] was “inactive” in each case. The Potency entry in experiment [9], in [11], in [12], in experiment [13], in [14] and in experiment [16] was “inactive” in each case. Further, the compound was called inactive in [4], in experiment [10], in experiment [19], in [20] and in [15].
In the case of `CCCCCCCCCCCCCO`, the Potency entry in [1], in experiment [2], in experiment [3], in experiment [5], in [6] and in [7] was “inactive” throughout. The Potency result in experiment [8], in experiment [9], in [11], in [12], in experiment [14] and in [16] was “inactive” throughout. Also, the result in [4], in experiment [10], in experiment [19], in experiment [20], in experiment [17] and in experiment [18] was inactive.
Regarding `CC1(C)OC(=O)NC1=O`, the Potency result in experiment [1], in experiment [2], in experiment [3], in experiment [5], in [6] and in [7] was “inactive” each time. The Potency entry in [8], in experiment [9], in experiment [11], in experiment [12], in experiment [13] and in [14] was “inactive” each time. In experiment [16], the Potency result is “inactive”. Also, the result in experiment [4], in [10], in [19], in [20], in experiment [15] and in experiment [17] was inactive. Besides, the result in [18] was inactive.
Turning to `CN(C)/N=N/c1nc[nH]c1C(N)=O`, the Potency result in experiment [1], in experiment [2], in [3], in experiment [5], in experiment [7] and in experiment [8] was “inactive” each time. Further, the Potency result in experiment [9], in [11], in experiment [12], in experiment [13], in experiment [14] and in experiment [16] was “inactive” throughout. For the same compound, the outcome in [4], in experiment [10], in [19], in [20] and in [15] was inactive.
For the compound `COC(=O)C(C)Oc1ccc(Oc2ncc(C(F)(F)F)cc2Cl)cc1` (stereo unspecified), the Potency entry in experiment [1], in experiment [2], in experiment [3], in experiment [5], in experiment [6] and in experiment [8] was “inactive” in each case. Besides, the Potency result in experiment [11], in experiment [12], in experiment [14] and in experiment [16] was “inactive” throughout. Further, the compound was called inactive in experiment [4], in experiment [10], in [19], in experiment [20], in [17] and in [18].
Turning to `Nc1cc(Cl)c(N)c(Cl)c1`, the Potency result in experiment [1], in experiment [3], in experiment [5], in [6], in [8] and in experiment [9] was “inactive” each time. In addition, the Potency result in [11], in experiment [12], in [13], in [14] and in experiment [16] was “inactive” each time. For the same compound, the Potency in [2] was 27.1 µM (active) and 21.7 µM (active); in experiment [7] it was 27.3 µM (active). Moreover, the call in [4], in [10], in experiment [19], in experiment [20], in experiment [15] and in experiment [17] was inactive.
With `[Na+]`, the Potency entry in [1], in experiment [2], in experiment [3], in experiment [5], in experiment [6] and in experiment [7] was “inactive” each time. Moreover, the Potency entry in experiment [8], in experiment [9], in experiment [11], in experiment [12], in experiment [14] and in experiment [16] was “inactive” throughout. The compound was classed as inactive in [4], in experiment [10], in experiment [19] and in experiment [20].
